Data as given in PubChem BioAssay.

Target: Homeobox protein Hox-A13 (Mus musculus) (UniProt Q62424)
Assay: inhibitors of HoxA13-DNA binding, primary screen, biochemical, fluorescence polarization, labeled oligonucleotide (AID 1185)
Conditions: 15 min, higher = more signal, called active from +8 up or from −8 down

Sequence of Homeobox protein Hox-A13 (Mus musculus) (Q62424 whole entry, looked up): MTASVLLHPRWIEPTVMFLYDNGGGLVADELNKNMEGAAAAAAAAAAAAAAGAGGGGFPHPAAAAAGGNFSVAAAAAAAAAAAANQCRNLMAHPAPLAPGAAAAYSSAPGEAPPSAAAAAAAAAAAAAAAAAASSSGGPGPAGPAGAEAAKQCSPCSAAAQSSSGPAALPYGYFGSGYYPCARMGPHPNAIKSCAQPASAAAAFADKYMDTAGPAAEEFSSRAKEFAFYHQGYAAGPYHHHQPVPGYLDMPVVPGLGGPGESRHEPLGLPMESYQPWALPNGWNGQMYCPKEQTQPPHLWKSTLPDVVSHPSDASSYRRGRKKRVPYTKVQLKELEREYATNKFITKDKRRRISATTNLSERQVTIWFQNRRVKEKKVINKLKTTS

z-score, inactive:
COc1cc2c(cc1O)C(C1CC1)N(Cc1cccc(OC(F)(F)F)c1)CC2 (stereo unspecified) -5.17
C=CC[C@]1(C(=O)N2CCOCC2)COC(c2ccc(OCCCO)cc2)=N1 -6.97
C=CC[C@]1(C(=O)N2CCCCC2)N=C(c2ccc(OCCCO)cc2)O[C@H]1c1ccccc1CN=[N+]=[N-] -3.9
COc1ccc(CCNC(=O)[C@@]2(Sc3ccc(C)cc3)CC(=O)N(Cc3ccccc3C(F)(F)F)[C@@H]2c2ccc(CO)cc2I)cc1 -2.7
O=C1N(CCS(=O)(=O)c2ccccc2)c2ccccc2[C@H]2OC(c3ccc(OCCCO)cc3)=N[C@@]12Cc1ccccc1 -0.41
CCCCC[C@H]1OC[C@@]23C=C(Br)[C@@H](CC12)[C@@]1(CO1)C3=O (stereo partly specified) -2.47
COC(=O)[C@@]1(Cc2ccc(OC)cc2)[C@H]2c3cc(C(=O)N(C)C)n(Cc4ccc(OC(F)(F)F)cc4)c3C[C@H]2CN1C(=O)c1ccccc1 -5.65
CCC#CCN(Cc1ccccc1Br)[C@H](/C=C/C1CC1)[C@@H](O)Cc1ccccc1 -0.634
CC[C@@H]1O[Si](C(C)C)(C(C)C)c2c1cc(-c1cc(C)c(OC)c(C)c1)nc2-c1ccc(Oc2ccccc2)cc1 -1.52
CCCNC(=O)[C@@]1(C)c2ccccc2C(=O)N(c2ccc(C)cn2)[C@H]1c1ccc(CO)cc1 -1.63
[N-]=[N+]=Nc1ccccc1[C@@H]1OC(c2ccc(OCCCO)cc2)=N[C@]1(Cc1ccccc1)C(=O)N1CCCCC1 -4.3
